Measured values published in PubChem BioAssay AID504834 (National Center for Advancing Translational Sciences (NCATS), 2011).
Hit rate of the full screen: of about 320,000 compounds, about 22,000 (6.9%) were called active. Roughly 27% stayed inconclusive and do not appear here. Many of the other results were omitted from the sample, so actives are more common in it than they were. A number with no mark means an inactive call. Calls come from the whole dose curve; as a rule, active = well fitted inhibition curve with a large enough effect; inconclusive = small, poorly fitted or top-dose-only effect, or another doubt; inactive = no such curve, though single readings can be large or run the other way.

assay: Primary qHTS for delayed death inhibitors of the malarial parasite plastid, 96 hour incubation; details: P. falciparum luciferase reporter growth; series mostly up to 28.7 µM; activity change, negative = inhibition: at the top concentration
Summary of the method: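 Compounds incubated with erythrocytes infected by luciferase-expressing P. falciparum (2% hematocrit, 0.05% parasitemia final) for 96 hours, 37 C in 5% CO2. Growth inhibition scored as decreased luciferase luminescence.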
% is set by controls: 0 for no effect and ±100 for the full control effect; potency is the fitted concentration of half-maximal effect.

| Compound | activity change, negative = inhibition | Potency |
| --- | --- | --- |
| COC(=O)C1=C(c2ccc3ccccc3c2)C[C@@H]2CC[C@H]1N2C(=O)NCCO | -21.9% | – |
| CN(Cc1ccc(F)cc1)C(=O)COc1ccc2ccccc2c1 | 20.5% | – |
| O=C(CNCc1cccs1)Nc1cc(S(=O)(=O)N2CCCC2)ccc1Cl | -2.83% | – |
| CCOC(=O)c1c(C)[nH]c(C(=O)NCc2ccccc2OC)c1C | 55.2% | – |
| O=C(COc1ccccc1)Nc1nonc1NC(=O)COc1ccccc1 | -1.51% | – |
| CC(C)(C)n1nnnc1C(c1ccc(F)cc1)N1CCN(Cc2ccc3c(c2)OCO3)CC1 (centres undefined) | 2.75% | – |
| COC(=O)c1sccc1NC(=O)c1ccc(Cl)cc1 | 25% | – |
| COc1ccccc1N=C1SCCCN1C | -24.4% | – |
| CCOC(=O)c1c(C)[nH]c(C(=O)OCC(=O)c2ccc(OC)cc2OC)c1C | 116% | – |
| O=S(=O)(NC1CCCCC1N1CCC(O)CC1)c1ccc(Cl)cc1 (centres undefined) | 23.1% | – |
| O=S(=O)(NC1CCCCC1N1CCCCC1)c1ccc(Cl)cc1 (centres undefined) | 2.85% | – |
| CCOc1ccc(C(=O)CCN2CCOCC2)cc1 | -16.3% | – |
| CN(CC(=O)Nc1ccccc1Cl)C(=O)c1ccccc1SCC(=O)N1CCCC1 | -6.58% | – |
| CCOC(=O)c1c(C)[nH]c2c1-c1ccccc1C(=O)C2=O | – | 1.47 µM (active) |
| CC(=O)c1c(C)[nH]c(C(=O)COC(=O)CCOc2ccc(C)cc2)c1C | -9.72% | – |
| OCCC1CN(Cc2ccc3nsnc3c2)CCN1C1CCCCC1 (centres undefined) | – | 10.4 µM (active) |
| O=C(NCCN1CCOCC1)c1cc(Sc2cccc(Cl)c2)nc2ccccc12 | – | 5.22 µM (active) |
| Clc1ccc(Nc2ncnc3c2nnn3Cc2ccccc2)cc1 | -4.29% | – |
| Cc1ccc(C2C3=C(Nc4[nH]n(-c5ccccc5)c(=O)c42)c2ccccc2C3=O)cc1 (centres undefined) | – | 11.7 µM (active) |
| CCCS(=O)(=O)Nc1ccc(-c2cn3c(n2)SCC3)cc1 | 60.1% | – |
| CN(CC(=O)Nc1ccc(F)c(F)c1F)C(=O)C1CC(=O)N(C2CCCC2)C1 (centres undefined) | 51.1% | – |
| Cc1nc(N2CCN(c3ccccn3)CC2)c2c(C)c(C(=O)Nc3ccc(F)cc3)sc2n1 | – | 4.15 µM (active) |
| COCCn1cnc2c1c(=O)n(CC(=O)NN)c(=O)n2Cc1ccccc1 | -3.42% | – |
| CCC1(c2ccccc2)C(=O)NC(=O)N(C)C1=O (centres undefined) | – | 15.1 µM (active) |
| CC1CCCCC1NC(=O)CN1CCC(O)(c2ccc3c(c2)OCO3)CC1 (centres undefined) | – | 13.1 µM (active) |
| COc1ccc(NC(=O)CN(C)C(=O)Cc2coc3cc(C)c(C)cc23)cc1 | -1.57% | – |
| CCOc1ccc(NC(=O)c2ccc(NC(=O)C3CCCO3)cc2)cc1 (centres undefined) | -3.52% | – |

| Compound | activity change, negative = inhibition | Potency |
| --- | --- | --- |
| O=C(CCCN1C(=O)CCC1=O)Nc1ccc(Cl)c(C(F)(F)F)c1 | – | 2.08 µM (active) |
| Cc1cc2nc3n(c2cc1C)CC1CC(C(=O)NCCC(C)C)N(C)C31 (centres undefined) | -1.98% | – |
| O=C1Nc2ccccc2/C1=C/c1ccnc2ccccc12 | 0.418% | – |
| c1ccc(C2CCC(N3CCC(N4CCCCC4)CC3)CC2)cc1 (centres undefined) | – | 2.62 µM (active) |
| CC(=O)NC(CC(=O)O)c1ccc(F)cc1 (centres undefined) | 137% | – |
| Cc1cccc(N2CCN(C(=O)COCc3cc(-c4ccc5c(c4)OCO5)on3)CC2)c1C | 63.5% | – |
| CCOC(=O)C1CCCN(S(=O)(=O)c2ccc3c(c2)C(C)(C)C(=O)N3C)C1 (centres undefined) | 38.7% | – |
| CCOC(=O)c1cc(NC(=O)c2cccnc2)cc(C(=O)OCC)c1 | -1.24% | – |
| COC(=O)C1=C(c2ccc(Cl)c(C(F)(F)F)c2)C[C@@H]2CC[C@H]1N2C(=O)NC1CC1 | – | 5.86 µM (active) |
| C=CCn1c(SCc2ccc(Cl)c(Cl)c2)nnc1C(CO)NC(=O)c1ccc(OC)cc1 (centres undefined) | -6.53% | – |
| COc1ccccc1CNC(=O)CN1CCC(n2cnc3cc(F)ccc32)CC1 | 45.9% | – |
| Cc1nc2ccccn2c(=O)c1NC(=O)c1cccs1 | 10.3% | – |
| COc1ccc(C(CNCC(=O)Nc2ccccc2F)N(C)C)cc1 (centres undefined) | 24.6% | – |
| CNC(=O)c1sc(NCc2ccccc2OC)nc1C | 8.94% | – |
| Cc1cc(Br)ccc1NC(=S)NC1CCCC1 | -23.9% | – |
| CC(C)=C1SC(N2CCN(c3ccc(C)c(Cl)c3)CC2)=NC1=O | 0.284% | – |
| Cc1ccc(C(=O)OCC(=O)NC(=O)Cc2ccccc2)c(O)c1 | -1.22% | – |
| Cc1ccc(-n2ccc(=O)c(C(=O)O)n2)cc1 | -10.7% | – |
| Cc1cc(Cl)nc(NC(=O)Nc2cccc(Cl)c2)n1 | 26.6% | – |
| O=C(COC(=O)c1ccccc1Cl)NC1CCCCCCC1 | 22.8% | – |
| c1ccc(-c2ccc(OCCN3CCOCC3)cc2)cc1 | -12.9% | – |
| CC1CCCCC12NC(=O)N(CC(=O)OCC(=O)NCc1ccc(F)cc1)C2=O (centres undefined) | 7.88% | – |
| COc1ccc(C(=O)Nc2c(N)nc(SCC(=O)Nc3ccc(C(C)=O)cc3)[nH]c2=O)cc1 | -14.7% | – |
| COC(=O)C1=C(c2ccc(C(C)=O)cc2)C[C@@H]2CC[C@H]1N2C(=O)NCCNC(C)=O | 36% | – |
| Cn1cnc([N+](=O)[O-])c1Sc1ccccc1 | – | 11.7 µM (active) |
| COc1ccc(NC(=O)NCc2ccc3c(c2)OCO3)c(OC)c1 | 83.2% | – |
| COc1ccc(NC(=O)CSc2nc(SC)ns2)c(OC)c1 | 4.59% | – |
